Measurements from PubChem BioAssay AID1159580 (chemical genetic matrix, 2015).
Out of some 5,500 compounds screened, about 2,000 (36%) were called active. Not shown: some 18% with an inconclusive outcome. Rule as the data show it: active = normalized growth mostly below about 0.91 (no sharp cut-off); inconclusive = no clear call, values can overlap the other calls; inactive = mostly above about 0.92. Some of the results follow.

Assay: chemical genetic growth profiling, strain panel (AID 1159580);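 also: tested at 20 µM; growth read once vehicle control cultures reached saturation at 30 °C; 1 = growth at the plate median or of vehicle wells; lower values mean less growth of the strain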
Details: S. cerevisiae deletion strains, growth OD

Measured: normalized growth

C#CCOC(=O)C1=CCCN(C)C1
inactive: locus YAL013W, strain DEP1, hits give low values 1.01 | locus YAL040C, strain CLN3, hits give low values 1.02 | locus YDR363W, strain ESC2, hits give low values 0.986 | locus YER002W, strain NOP16, hits give low values 1.03 | locus YGR078C, strain PAC10, hits give low values 1.01 | locus YGR229C, strain SMI1, hits give low values 1.01 | locus YMR263W, strain SAP30, hits give low values 1 | locus YMR307W, strain GAS1, hits give low values 0.959 | locus YNL153C, strain GIM3, hits give low values 1.03 | locus YNL175C, strain NOP13, hits give low values 1.01 | locus YNL197C, strain WHI3, hits give low values 0.99 | locus YNL224C, strain SQS1, hits give low values 0.998 | locus YNL322C, strain KRE1, hits give low values 1 | locus YOR083W, strain WHI5 (second series), hits give low values 1

CC(C)(N)Cc1ccccc1
inactive: locus YHR030C, strain SLT2, hits give low values 1.02 | locus YHR079C, strain IRE1, hits give low values 1.02 | locus YJL095W, strain BCK1, hits give low values 1 | locus YJR066W, strain TOR1, hits give low values 0.947 | locus YLR113W, strain HOG1, hits give low values 0.965 | locus YNL183C, strain NPR1, hits give low values 0.937 | locus YOR231W, strain MKK1, hits give low values 1.01 | locus YPL256C, strain CLN2, hits give low values 1.03
